This is a sample that favours compounds with a hit; in the whole collection about 5.7% have one here.
DRD3 agonist – qHTS of D3 Dopamine Receptor Agonist: qHTS. D(3) dopamine receptor (Homo sapiens), P35462. D3R DiscoveRx beta-arrestin cells, luminescence, 90 min. max activation, %. 0.58% of 410,000 active. AID 652048, 2013; in the data active = max activation above about 30%
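Agonist mode: compounds and dopamine controls were applied to plated cells for 90 min at 37 degrees C after an overnight attachment at 1500 cells/well. Luminescent read-out followed 30 - 60 minutes at room temperature with DiscoveRx detection reagent.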
GLP1R inv ag – qHTS of GLP-1 Receptor Inverse Agonists (Inhibition Mode) | HEK293 GLP-1R CRE-luciferase, luminescence, 24 h; GLP-1R form is constitutively active | Potency, µM (titrated, usually from 38.3 µM), most hits filed as inhibitors | 1.6% of 410,000 active | AID 624417, 2012; note: nearly all actives have a fitted effect of over 55% in size
Target sequence (P43220 whole entry, looked up): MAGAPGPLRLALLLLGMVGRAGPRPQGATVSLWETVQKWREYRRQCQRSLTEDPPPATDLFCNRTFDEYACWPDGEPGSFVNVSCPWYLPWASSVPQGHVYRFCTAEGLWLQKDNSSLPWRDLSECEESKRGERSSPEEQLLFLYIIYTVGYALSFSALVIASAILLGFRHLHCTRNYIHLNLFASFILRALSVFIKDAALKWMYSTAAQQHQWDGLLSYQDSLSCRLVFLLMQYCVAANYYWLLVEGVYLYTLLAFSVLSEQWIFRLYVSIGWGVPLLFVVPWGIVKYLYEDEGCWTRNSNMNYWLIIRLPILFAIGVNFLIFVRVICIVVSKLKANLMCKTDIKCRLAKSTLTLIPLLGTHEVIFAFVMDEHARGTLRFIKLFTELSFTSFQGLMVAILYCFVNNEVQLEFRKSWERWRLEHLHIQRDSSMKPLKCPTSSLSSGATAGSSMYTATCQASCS
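Inverse agonism was detected as reduced cAMP-driven luciferase luminescence after 24 h compound treatment. The cells were HEK293 clones expressing constitutively active human GLP-1R with the reporter. Reporter-only and GPR119 cell lines served as counterscreen controls.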
HEK293 tox – qHTS of GLP-1 Receptor Inverse Agonists: Cytotox Screen | 0.13% of 410,000 active | HEK293 cAMP-luciferase reporter cells, luminescence, 24 h | Potency, µM (highest dose often 38.3 µM), most hits filed as inhibitors;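 note: loss of luciferase light is scored as toxicity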
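Seeding density was 200 cells/uL; after overnight-length (12 h) culture, 23 nL compounds went on for 24 h at 37 °C. Readout used a luciferase detection reagent, luminescence taken after 12 min at room temperature.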
D3 antag – qHTS of D3 Dopamine Receptor Antagonist: qHTS; D(3) dopamine receptor (Homo sapiens), P35462; D3R cells, DiscoveRx beta-arrestin luminescence, antagonist mode; hits give low values; max response, negative = inhibition, %; 2.5% of 360,000 active; in the data active = max response below about -50%; inconclusive = no clear call, values can overlap the other calls
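Cells expressing the human receptor were seeded at 1500 cells/well, incubated overnight at 37 degrees C in 5% CO2, then exposed to library compounds with dopamine controls for 90 minutes at 37 degrees C before luminescent detection.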
ClpP mod – qHTS Assay for Activators of ClpP; Potency, µM (top dose mostly 57.5 µM); purified B. subtilis ClpP, FRET peptide cleavage, 20 min; ATP-dependent Clp protease proteolytic subunit (Bacillus subtilis (strain 168)), P80244; 1.9% of 340,000 active; active = well fitted falling curve with a large enough effect; inconclusive = small, poorly fitted or top-dose-only effect; inactive = no such curve, though single readings can be large or run the other way; note: the source files actives as falling curves though it sought activators and does not explain the sign; nearly all actives have a fitted effect of over 65% in size
Target sequence (P80244 whole entry, looked up): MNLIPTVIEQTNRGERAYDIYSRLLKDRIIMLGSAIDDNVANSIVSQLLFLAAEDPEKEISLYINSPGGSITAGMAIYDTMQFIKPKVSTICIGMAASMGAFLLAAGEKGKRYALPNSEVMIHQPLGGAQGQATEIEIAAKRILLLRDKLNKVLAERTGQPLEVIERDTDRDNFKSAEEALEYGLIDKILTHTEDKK
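Buffer: 100 mM Tris/HCl pH8, 100 mM KCl, 0.05% low protease BSA, 2.5% glycerol, 0.01% Tween-20. ClpP 10 microg/mL final; 20 min RT; delta FRET normalized to ADEP and DMSO controls.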
GLP-1R agonist – qHTS of GLP-1 Receptor Agonists; Potency, µM (doses to about 45.6 µM), hits mostly activators; 0.007% of 380,000 active; Glucagon-like peptide 1 receptor (Homo sapiens), P43220; HEK293 GLP-1R CRE-luciferase, luminescence, 4-6 h; cells express a hypersensitive GLP-1R form
Numbers stand for hits; ! = not active in a repeat. Unless noted, calls come from the whole dose curve; as a rule, active = well fitted curve in the direction sought with a large enough effect; inconclusive = small, poorly fitted or top-dose-only effect, or another doubt; inactive = no such curve, though single readings can be large; an effect the other way counts as inactive or inconclusive.

For CC(CCc1ccccc1)NC(C)C(O)c1ccc(O)cc1 (stereo unspecified) the results were DRD3 agonist inactive, GLP1R inv ag inactive, HEK293 tox inactive, D3 antag -70, ClpP mod inactive and GLP-1R agonist inconclusive.
For CC[C@H](C)[C@H]1O[C@]2(C=C[C@@H]1C)C[C@@H]1C[C@@H](C/C=C(\C)[C@@H](O[C@H]3C[C@H](OC)[C@@H](O[C@H]4C[C@H](OC)[C@@H](O)[C@H](C)O4)[C@H](C)O3)[C@@H](C)/C=C/C=C3\CO[C@@H]4[C@H](O)C(C)=C[C@@H](C(=O)O1)[C@]34O)O2 the results were DRD3 agonist inactive.
`CCc1ccc(CN2CCN(Cc3ccc(SC)cc3)CC2)cc1` gave DRD3 agonist inactive, GLP1R inv ag inconclusive, HEK293 tox inactive, D3 antag inconclusive and GLP-1R agonist inactive.
Screening CC(=O)C1C(N2CC2)CC2C3CCC4=CC(=O)CCC4(C)C3CCC21C (stereo unspecified) returned DRD3 agonist inactive, GLP1R inv ag inactive, HEK293 tox inconclusive, D3 antag inactive, ClpP mod 14µM and GLP-1R agonist inactive.
Screening Nc1nc(F)nc2c1ncn2[C@@H]1O[C@H](CO)[C@@H](O)[C@@H]1O returned DRD3 agonist inactive, GLP1R inv ag inactive, HEK293 tox inactive, D3 antag inactive, ClpP mod inactive and GLP-1R agonist inactive.
Screening O=C(NN1C(=O)/C(=C/c2ccc(O)c(O)c2)SC1=S)c1ccccc1 returned DRD3 agonist inactive, GLP1R inv ag inconclusive, HEK293 tox inconclusive, D3 antag -63.0 and GLP-1R agonist inactive.
`COC(=O)C1=C(c2cc3ccccc3o2)C[C@@H]2CC[C@H]1N2C(=O)NCc1ccc(F)cc1` gave DRD3 agonist inactive, GLP1R inv ag 11.2µM, HEK293 tox inactive, D3 antag inactive, ClpP mod inactive and GLP-1R agonist inactive.
`Cc1oc2c(c1C(=O)NCc1cccnc1)C(=O)c1ccccc1C2=O` gave DRD3 agonist inactive, GLP1R inv ag 3.2µM, HEK293 tox inconclusive, D3 antag -72, ClpP mod inactive and GLP-1R agonist inactive.
`COc1ccc(CCC(C)NCCc2ccccc2)cc1` (stereo unspecified) gave DRD3 agonist inactive, GLP1R inv ag inactive, HEK293 tox inactive, D3 antag inactive, ClpP mod inactive and GLP-1R agonist inactive.
Screening NCC(=O)c1cccc([N+](=O)[O-])c1 returned ClpP mod inactive.
For Oc1cc2c(cc1CN1CCN(c3ccccc3)CC1)CCC2 the results were DRD3 agonist inactive, GLP1R inv ag inactive, HEK293 tox inactive, D3 antag inactive, ClpP mod inactive and GLP-1R agonist inactive.
`CCN(CC)CCCOC(=O)C(OC(C)C)(c1ccccc1)c1ccccc1` gave DRD3 agonist inactive, GLP1R inv ag inactive, HEK293 tox inconclusive, D3 antag -101, ClpP mod inactive and GLP-1R agonist inactive.
Screening CC(=O)O[C@H]1C[C@H](O[C@H]2[C@@H](O)C[C@H](O[C@H]3[C@@H](O)C[C@H](OC4CC[C@@]5(C)C(CC[C@@H]6[C@@H]5CC[C@]5(C)[C@@H](C7=CC(=O)OC7)[C@@H](O)C[C@]65O)C4)O[C@@H]3C)O[C@@H]2C)O[C@H](C)[C@H]1O[C@@H]1O[C@H](CO)[C@@H](O)[C@H](O)[C@H]1O (stereo partly specified) returned DRD3 agonist inactive.
Screening C[C@@H]1NCCc2cc(O)c(O)cc21 returned DRD3 agonist inactive, GLP1R inv ag inactive, HEK293 tox inactive, D3 antag -74.1, ClpP mod inactive and GLP-1R agonist inactive.
Brc1cc2c(cc1CN1CCN(c3ccccc3)CC1)OCCO2 was read as DRD3 agonist inactive, GLP1R inv ag inactive, HEK293 tox inactive, D3 antag -73.4 and GLP-1R agonist inactive.
`O=C1NCN(c2ccccc2)C12CCN(C(c1cccc3ccccc13)c1nnnn1Cc1ccccc1)CC2` (stereo unspecified) gave DRD3 agonist inactive, GLP1R inv ag inactive, HEK293 tox inactive, D3 antag inactive, ClpP mod inactive and GLP-1R agonist inactive.
For C=CC(=O)NCNC(=O)C=C the results were DRD3 agonist inactive, GLP1R inv ag inactive, HEK293 tox inactive, D3 antag -76, ClpP mod inactive and GLP-1R agonist inactive.
For COc1cccc(NC(=O)CCc2nc(-c3ccc(C(C)(C)C)cc3)no2)c1 the results were DRD3 agonist inactive, GLP1R inv ag inconclusive, HEK293 tox inactive and ClpP mod inactive.
CCOP(=S)(OCC)O/N=C(\C#N)c1ccccc1 was read as DRD3 agonist inactive and GLP-1R agonist inactive.
CCCc1c(-c2ccccc2F)ncn1CCc1ccccc1OC was read as DRD3 agonist inactive, GLP1R inv ag inconclusive, HEK293 tox inactive, D3 antag inactive, ClpP mod inactive and GLP-1R agonist inactive.
Screening Cc1ccccc1N1CCN(Cc2ccc3c(c2)OCO3)CC1 returned DRD3 agonist inactive, GLP1R inv ag inconclusive, HEK293 tox inactive, D3 antag -76.5, ClpP mod inactive and GLP-1R agonist inactive.
`COc1ccc2nc3cc(Cl)ccc3c(Nc3ccc(O)c(CN4CCN(C)CC4)c3)c2c1` gave DRD3 agonist inactive, GLP1R inv ag inconclusive, HEK293 tox inactive, D3 antag inactive, ClpP mod inactive and GLP-1R agonist inactive.
For CN1CC(C(=O)c2ccc(Cl)cc2)C(c2ccc(Cl)cc2Cl)C1 (stereo unspecified) the results were DRD3 agonist inactive, GLP1R inv ag 8.9µM, HEK293 tox inactive, D3 antag inactive and GLP-1R agonist inactive.
For COc1ccccc1CNC(=O)CCC1N=C2c3ccccc3N=C(SCc3cccc(Cl)c3)N2C1=O (stereo unspecified) the results were DRD3 agonist inactive, GLP1R inv ag inactive, HEK293 tox inactive and ClpP mod inconclusive.
Screening Cn1c(NN=O)nc2ccccc21 returned DRD3 agonist inactive, GLP1R inv ag 4.47µM, HEK293 tox inconclusive, D3 antag inactive and GLP-1R agonist inactive.
